# An excerpt weighted towards active compounds, which were near 1.6% of everything screened.
# KCNQ2 block: blocks the rat KCNQ2 potassium channel; B-score at 10 µM; O88943; hit rate 1.1% among 310,000; CHO-K1 KCNQ2, FluxOR thallium flux, 20 min; active compounds read low;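 active means fluorescence ratio B-score at most minus 3 library SDs, with starting brightness B-score within 2 library SDs, cut at about -5.5 in these data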
# KCNQ2 pot: potentiators of rat KCNQ2 potassium channel; O88943; CHO-K1 KCNQ2, FluxOR thallium flux fluorescence; active compounds read high; B-score at 10 µM; hit rate 0.54% among 310,000; AID 2239;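 active means fluorescence ratio B-score at least 3 SD of library B-scores, with initial fluorescence B-score within 3 of them, cut at about 5.3 in these data; same plate scores as AID 2156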;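 further: B-score of peak minus minimum over baseline fluorescence ratio after K+ and Tl+ stimulus; positive B-score means potentiation of KCNQ2 with more thallium influx and brighter signal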
# Kir21 conf inh: confirmation of mouse Kir2.1 potassium channel inhibitors; Kir2.1-expressing cells, FluxOR thallium flux fluorescence; active compounds read low; hit rate 41% among 2,300; shares compounds with KCNQ2 pot; Tl flux remaining, % of negative control (active compounds read low), % at 10 µM;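 active means Primary-screen hit whose thallium flux fell at least 3 control SD below untreated wells in both duplicates, with normal baseline fluorescence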
# HEK293 Tl flux: parental HEK293 activity in Kir2.1 inhibitor counter-screen | shares compounds with KCNQ2 pot | parental HEK293 cells, FluxOR thallium flux fluorescence; 0% = unstimulated blank wells | hit rate 19% among 2,300 | FluxOR signal as % of negative control (100 = no effect), % at 10 µM | AID 2105;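 active means dye signal at least 3 control SD above or below untreated wells in both duplicates, raw fluorescence within 3, either direction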;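 further: percent is based on the flux ratio of peak minus minimum fluorescence over baseline F0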
# CHO-K1 ctr: counter-screen for KCNQ2 potentiators: effect in parental CHO-K1 cells; activity increase over 3SD of controls, % at 10 µM; shares compounds with KCNQ2 pot; hit rate 43% among 1,200; FluxOR thallium flux fluorescence; zero = vehicle mean+3SD, 100% = vehicle-minus-blank window;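 active means signal rise of at least 3 SD above the untreated control mean, in both duplicate wells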;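 further: counter screen of KCNQ2 potentiator hits so any rise reflects channel-independent effects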
# KCNQ1 pot spec: human KCNQ1 counter-target activity of KCNQ2 potentiators; shares compounds with KCNQ2 pot; CHO KCNQ1 stable, FluxOR thallium flux fluorescence; beyond 3SD, as % of vehicle-control signal; activation over 3SD threshold, % at 10 µM; hit rate 28% among 1,200;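 active means fluorescence ratio rise of at least 3 SD of vehicle wells above their mean, in both replicate wells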
# KCNQ2 pot conf: confirmation of rat KCNQ2 potassium channel potentiators; shares compounds with KCNQ2 pot; AID 2287; CHO-KCNQ2 cells, FluxOR thallium flux fluorescence; hit rate 68% among 1,200; potentiation, less the hit threshold, % at 10 µM;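 active means fluorescence ratio rising 3 SD or more over the vehicle control mean in both replicates, plus primary screen hit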;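 further: peak minus minimum thallium fluorescence divided by baseline after K/Tl stimulus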
# Kir21 spec: tests whether KCNQ2 potentiators also affect mouse Kir2.1. shares compounds with KCNQ2 pot. HEK293 Kir2.1, FluxOR thallium flux fluorescence. activity over 3SD threshold, % at 10 µM. hit rate 2% among 1,200;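 active means fluorescence ratio rise of at least 3 SD above the vehicle-control mean, seen in both replicates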
# KCNQ2 W236L pot: rat KCNQ2 W236L mutant potentiation by KCNQ2 potentiators; shares compounds with KCNQ2 pot; CHO KCNQ2-W236L, automated patch clamp current; current increase over 3SD of negative controls (%), active compounds read high, % at 25 µM; hit rate 10% among 940;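 active means current increase at least 3 SD of the untreated controls above them in both duplicate recordings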
# Target sequence (O88943 whole entry W236L, looked up): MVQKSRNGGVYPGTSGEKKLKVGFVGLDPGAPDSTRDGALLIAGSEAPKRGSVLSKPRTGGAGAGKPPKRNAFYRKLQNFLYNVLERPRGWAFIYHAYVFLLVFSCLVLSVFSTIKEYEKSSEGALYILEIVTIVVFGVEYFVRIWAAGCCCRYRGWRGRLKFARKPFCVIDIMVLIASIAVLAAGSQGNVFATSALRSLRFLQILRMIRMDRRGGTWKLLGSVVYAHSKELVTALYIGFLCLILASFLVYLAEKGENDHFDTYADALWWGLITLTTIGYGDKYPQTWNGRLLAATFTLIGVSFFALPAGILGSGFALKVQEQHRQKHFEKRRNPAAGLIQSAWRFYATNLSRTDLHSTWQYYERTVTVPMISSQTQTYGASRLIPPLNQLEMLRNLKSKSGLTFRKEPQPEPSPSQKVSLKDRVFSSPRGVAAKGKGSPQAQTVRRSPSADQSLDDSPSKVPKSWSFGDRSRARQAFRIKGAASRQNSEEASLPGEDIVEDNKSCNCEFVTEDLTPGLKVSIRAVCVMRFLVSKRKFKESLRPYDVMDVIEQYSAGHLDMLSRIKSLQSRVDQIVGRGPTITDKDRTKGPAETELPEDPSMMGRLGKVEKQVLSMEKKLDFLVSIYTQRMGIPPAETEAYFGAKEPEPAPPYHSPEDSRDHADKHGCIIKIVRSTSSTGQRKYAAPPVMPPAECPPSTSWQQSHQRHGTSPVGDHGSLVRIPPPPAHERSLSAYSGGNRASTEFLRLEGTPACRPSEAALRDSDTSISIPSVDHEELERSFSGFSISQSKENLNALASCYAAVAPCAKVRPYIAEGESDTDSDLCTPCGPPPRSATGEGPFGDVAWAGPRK
# Numbers stand for hits; n = inactive; x = no result given.
SMILES,KCNQ2 block,KCNQ2 pot,Kir21 conf inh,HEK293 Tl flux,others
O=C(NCc1ccco1)c1ccccc1-c1ccc(C(F)(F)F)cc1,n,6.1,n,n,CHO-K1 ctr=n;KCNQ1 pot spec=23;KCNQ2 pot conf=1.0;Kir21 spec=n;KCNQ2 W236L pot=n
S=C1N(c2ccccc2)C(c2ccc(Cl)cc2)N2CCCN12 (stereo unspecified),n,x,x,x,
Cc1cccc(CS(=O)(=O)c2ncc(Cl)c(C(=O)Nc3nnc(C(C)C)s3)n2)c1,n,13.4,x,x,CHO-K1 ctr=n;KCNQ1 pot spec=n;KCNQ2 pot conf=98.7;Kir21 spec=n;KCNQ2 W236L pot=49.0%
CC(NC(=O)/C(C#N)=C/c1ccc(OCC(=O)O)cc1)c1ccccc1 (stereo unspecified),n,x,x,x,
CCOC(=O)CN1C(=O)NC(C)(c2ccc(OC(F)F)cc2)C1=O (stereo unspecified),n,x,x,x,
COc1ccc2[nH]c3c(N4CC(C)OC(C)C4)ncnc3c2c1 (stereo unspecified),n,n,x,x,
CCN(C(=O)COC(=O)c1nc(Cl)ccc1Cl)C1CCS(=O)(=O)C1 (stereo unspecified),n,x,x,x,
O=[N+]([O-])c1ccc(O)c2ncccc12,n,8.73,n,n,CHO-K1 ctr=36.1;KCNQ1 pot spec=n;KCNQ2 pot conf=33.6;Kir21 spec=n;KCNQ2 W236L pot=n
COC(=O)c1ccccc1NC(=O)COc1ccc(S(=O)(=O)NC(C)C)cc1,n,x,x,x,
CC12CCC(C(=Nc3ccc(N=C4C(=O)C5(C)CCC4C5(C)C)cc3)C1=O)C2(C)C,n,x,x,x,
CCc1cccc(CC)c1NC(=O)c1cccc(NC(=O)c2ccccc2)c1,n,x,x,x,
CCOC(=O)c1ccccc1NS(=O)(=O)c1ccc(C)cc1,n,x,x,x,
O=C(CC12CCC(CC1)C2)NCc1ccc2c(c1)OCO2,n,11,n,n,CHO-K1 ctr=96;KCNQ1 pot spec=n;KCNQ2 pot conf=44;Kir21 spec=n;KCNQ2 W236L pot=n
Cc1noc(C)c1COC(=O)CCOc1ccccc1,n,n,x,x,
CC(C)c1ccc(NC(=O)C2CC3CCC2C3)cc1 (stereo unspecified),n,26,n,n,CHO-K1 ctr=30;KCNQ1 pot spec=n;KCNQ2 pot conf=66;Kir21 spec=n;KCNQ2 W236L pot=n
CC1(c2nnc(-c3cccc(Cl)c3)o2)CC(c2ccc(OC(F)(F)F)cc2)=NO1 (stereo unspecified),n,x,x,x,
O=C(NCCc1ccccc1)c1ccc(Cl)c(S(=O)(=O)N2CCOCC2)c1,n,n,x,x,
CN1CCN(C2=Cc3ccccc3Sc3cc(F)ccc32)CC1,n,x,57%,n,
O=[N+]([O-])c1ccc(Nc2ccc(Cl)cc2)nc1,n,14,n,n,CHO-K1 ctr=n;KCNQ1 pot spec=n;KCNQ2 pot conf=18;Kir21 spec=n;KCNQ2 W236L pot=n
CC(=O)Nc1ccc(NC(=O)c2ccc(COc3ccccc3Br)o2)cc1,n,n,x,x,
COc1ccc(NC(=O)CCNC(=O)c2ccco2)cc1Cl,n,x,x,x,
c1cnc(N2CCN(Cc3c[nH]c4ccccc34)CC2)nc1,n,x,x,x,
O=C(NCc1ccccc1Br)c1ccncc1,n,x,x,x,
Cc1cc(C)n(-c2nc3ccccc3nc2N2CCCC2)n1,n,x,x,x,
O=C(O)c1ccccc1C(=O)N1N=C(c2ccccc2)CC1c1ccccc1O (stereo unspecified),n,x,x,x,
C#CC(CO)N(CCN(Cc1ccccc1)C(C#C)CO)Cc1ccccc1 (stereo unspecified),n,x,61.5%,n,
O=C(CSc1nc(O)cc(=O)n1-c1ccccc1)Nc1nc2ccccc2s1,n,x,x,x,
O=[N+]([O-])c1cc(Cl)cc(/C=N/NC(=S)Nc2ccc(S(=O)(=O)N3CCOCC3)cc2)c1O,n,17.6,n,n,CHO-K1 ctr=3.6;KCNQ1 pot spec=n;KCNQ2 pot conf=39.0;Kir21 spec=n;KCNQ2 W236L pot=3.7%
COc1ccccc1-c1ccc2nnc(SC)n2n1,n,n,x,x,
COc1ccc(CCC(C)NCc2ccc(C(F)(F)F)cc2)cc1 (stereo unspecified),n,n,x,x,

# Source: PubChem (Johns Hopkins Ion Channel Center)
